ChEMBL document CHEMBL2218924, “A broad activity screen in support of a chemogenomic map for kinase signalling research and drug discovery” (Biochem J, 2013)

target: ALK tyrosine kinase receptor (Homo sapiens) (UniProt Q9UM73); details: at 10 µM
Sequence (Q9UM73 19-1620 limits assumed): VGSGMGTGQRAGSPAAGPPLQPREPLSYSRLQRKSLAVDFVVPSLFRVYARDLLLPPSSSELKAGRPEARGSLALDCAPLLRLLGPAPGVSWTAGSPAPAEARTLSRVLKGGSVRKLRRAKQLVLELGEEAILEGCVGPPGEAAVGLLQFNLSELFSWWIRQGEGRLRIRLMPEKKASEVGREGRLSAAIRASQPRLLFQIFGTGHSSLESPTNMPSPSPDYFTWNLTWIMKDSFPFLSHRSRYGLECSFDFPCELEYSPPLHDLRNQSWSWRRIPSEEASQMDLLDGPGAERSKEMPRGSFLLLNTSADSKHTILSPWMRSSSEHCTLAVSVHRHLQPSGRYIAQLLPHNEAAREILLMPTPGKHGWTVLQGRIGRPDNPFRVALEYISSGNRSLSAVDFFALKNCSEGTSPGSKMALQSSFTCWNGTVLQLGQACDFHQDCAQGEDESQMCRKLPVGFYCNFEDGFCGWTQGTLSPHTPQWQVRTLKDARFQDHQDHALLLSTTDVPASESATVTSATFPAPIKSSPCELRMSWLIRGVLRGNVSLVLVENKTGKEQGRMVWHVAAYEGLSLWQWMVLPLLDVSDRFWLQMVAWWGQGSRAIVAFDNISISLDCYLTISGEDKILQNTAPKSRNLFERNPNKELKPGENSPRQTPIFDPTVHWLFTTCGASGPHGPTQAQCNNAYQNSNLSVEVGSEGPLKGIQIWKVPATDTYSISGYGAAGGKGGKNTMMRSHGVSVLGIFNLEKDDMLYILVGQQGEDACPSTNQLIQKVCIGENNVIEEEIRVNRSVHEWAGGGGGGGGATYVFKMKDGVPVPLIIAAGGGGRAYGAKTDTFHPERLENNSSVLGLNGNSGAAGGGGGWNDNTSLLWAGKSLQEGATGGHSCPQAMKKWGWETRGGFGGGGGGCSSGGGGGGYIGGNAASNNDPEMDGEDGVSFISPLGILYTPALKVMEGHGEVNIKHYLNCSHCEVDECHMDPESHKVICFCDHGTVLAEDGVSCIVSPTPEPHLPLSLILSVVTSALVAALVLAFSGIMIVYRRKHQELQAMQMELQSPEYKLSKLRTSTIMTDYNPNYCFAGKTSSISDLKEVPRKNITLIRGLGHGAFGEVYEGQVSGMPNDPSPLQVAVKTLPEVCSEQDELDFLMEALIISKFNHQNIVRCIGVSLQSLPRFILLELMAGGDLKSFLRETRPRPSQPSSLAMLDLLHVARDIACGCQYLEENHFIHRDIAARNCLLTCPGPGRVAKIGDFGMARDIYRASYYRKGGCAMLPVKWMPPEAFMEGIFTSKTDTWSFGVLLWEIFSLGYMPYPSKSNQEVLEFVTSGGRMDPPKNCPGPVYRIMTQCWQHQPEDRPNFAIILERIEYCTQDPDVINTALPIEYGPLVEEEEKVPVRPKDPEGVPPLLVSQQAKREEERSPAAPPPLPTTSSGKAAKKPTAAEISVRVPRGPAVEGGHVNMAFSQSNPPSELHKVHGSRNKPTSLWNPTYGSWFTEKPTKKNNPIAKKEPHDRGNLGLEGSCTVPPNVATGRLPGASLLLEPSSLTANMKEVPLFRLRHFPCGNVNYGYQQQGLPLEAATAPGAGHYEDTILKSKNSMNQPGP

Compound | residual activity [%]
O=C1C(Cl)=C(N2C(=O)CCC2=O)C(=O)c2ccccc21 | 58
O=C(O)/C=C/c1cc(Br)c(Br)c(Br)c1Br | 87
Nc1n[nH]c2nc3ccccc3nc12 | 51
O=C(c1cc2cc(O)ccc2[nH]1)c1cc2cc(O)ccc2[nH]1 | 58
O=C(NC(NC(=S)Nc1ccc(F)c([N+](=O)[O-])c1)C(Cl)(Cl)Cl)C(c1ccccc1)c1ccccc1 (stereo not drawn) | 97
CCCCc1c(-c2ccc(OC)cc2)[nH]c2nccnc12 | 31
CCCC(=O)Oc1ccc2[nH]c(C(=O)c3cc4ccccc4[nH]3)cc2c1 | 99
NC(=O)Nc1sc(-c2ccc(F)cc2)cc1C(N)=O | 31
COc1cc2nccc(Oc3ccc(NC(=S)NC(=O)c4ccccc4C)cc3)c2cc1OC | 47
O=C1Cc2c([nH]c3ccc(Br)cc23)-c2ccccc2N1 | 56
O=C1Nc2ccc(Cl)cc2/C1=C/c1cc(Cl)c(O)c(Cl)c1 | 19
CC(C)(C)n1nc(Cc2cccc3ccccc23)c2c(N)ncnc21 | 49
COc1ccc(Cl)cc1NC(=O)Nc1cc(C)nc2ccccc12 | 58
O=c1cc(N2CCNCC2)oc2c(-c3ccccc3)cccc12 | 49
Nc1ncnc2c1c(-c1ccc(Oc3ccccc3)cc1)cn2C1CCCC1 | 27
O=C1NC(=O)c2c1c1c3ccccc3[nH]c1n1cncc21 | 48
CN(C)S(=O)(=O)c1ccc2c(c1)/C(=C/c1cc3c([nH]1)CCCC3)C(=O)N2 | 29
CCOC(=O)c1c(C)[nH]c(/C=C2\C(=O)Nc3ccccc32)c1C | 118
O=C1NC(=O)C(c2c[nH]c3ccccc23)=C1c1c[nH]c2ccccc12 | 44
CCN(CC)CCNC(=O)c1c(C)[nH]c(/C=C2\C(=O)Nc3ccc(Cl)cc32)c1C | 2
CC(C)c1nn(-c2c(Cl)cccc2Cl)c2nc(Cc3ccc(OCCO)cc3)[nH]c(=O)c12 | 42
Cn1sc(=O)n(Cc2ccccc2)c1=O | 71
O=C(CCCc1ccc(-c2ccccc2F)cc1)Nc1ccc(O)cc1 | 44
Cn1c2ccccc2c2c3c(c4c5ccccc5n(CCC#N)c4c21)CNC3=O | 4

target: T1, Activin receptor type-1B (Homo sapiens) (UniProt P36896); details: at 1 µM
T1 sequence (whole entry): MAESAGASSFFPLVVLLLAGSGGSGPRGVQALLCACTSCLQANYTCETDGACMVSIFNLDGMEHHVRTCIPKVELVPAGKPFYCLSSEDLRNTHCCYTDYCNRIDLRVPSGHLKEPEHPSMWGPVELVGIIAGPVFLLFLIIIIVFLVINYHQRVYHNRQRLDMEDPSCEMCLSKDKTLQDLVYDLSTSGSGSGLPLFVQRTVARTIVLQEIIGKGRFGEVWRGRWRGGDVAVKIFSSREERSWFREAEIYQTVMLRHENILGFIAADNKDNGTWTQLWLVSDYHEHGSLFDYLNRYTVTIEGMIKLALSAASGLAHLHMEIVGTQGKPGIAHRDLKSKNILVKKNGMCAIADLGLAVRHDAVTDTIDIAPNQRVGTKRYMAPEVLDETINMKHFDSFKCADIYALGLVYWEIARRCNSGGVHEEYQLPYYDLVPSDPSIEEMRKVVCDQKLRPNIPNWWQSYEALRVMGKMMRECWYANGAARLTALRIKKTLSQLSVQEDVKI

Compound | residual activity [%]
O=C1C(Cl)=C(N2C(=O)CCC2=O)C(=O)c2ccccc21 | 101
O=C(Nc1ccc(Cl)cc1)c1ccccc1NCc1ccncc1 | 130
COc1ccc(-c2cnc3c(-c4ccsc4)cnn3c2)cc1 | 126
O=C(c1cc2cc(O)ccc2[nH]1)c1cc2cc(O)ccc2[nH]1 | 111
Oc1cccc(-c2nc(N3CCOCC3)c3oc4ncccc4c3n2)c1 | 148
O=C(NC(NC(=S)Nc1ccc(F)c([N+](=O)[O-])c1)C(Cl)(Cl)Cl)C(c1ccccc1)c1ccccc1 (stereo not drawn) | 94
CCCCc1c(-c2ccc(OC)cc2)[nH]c2nccnc12 | 81
CCCC(=O)Oc1ccc2[nH]c(C(=O)c3cc4ccccc4[nH]3)cc2c1 | 132
COc1cc2nccc(Oc3ccc(NC(=S)NC(=O)c4ccccc4C)cc3)c2cc1OC | 126
NCCNc1ncc(C(N)=O)c(Nc2cccc(C(F)(F)F)c2)n1 | 136
CC(C)(C)n1nc(Cc2cccc3ccccc23)c2c(N)ncnc21 | 129
Nc1ncnc2c1c(-c1ccc(Oc3ccccc3)cc1)cn2C1CCCC1 | 125
O=C1NC(=O)c2c1c1c3ccccc3[nH]c1n1cncc21 | 97
CN(C)S(=O)(=O)c1ccc2c(c1)/C(=C/c1cc3c([nH]1)CCCC3)C(=O)N2 | 111
CCOC(=O)c1c(C)[nH]c(/C=C2\C(=O)Nc3ccccc32)c1C | 120
O=C1NC(=O)C(c2c[nH]c3ccccc23)=C1c1c[nH]c2ccccc12 | 114
CCN(CC)CCNC(=O)c1c(C)[nH]c(/C=C2\C(=O)Nc3ccc(Cl)cc32)c1C | 126
c1ccc(-c2cnc(Nc3ccc(OCCN4CCCC4)cc3)s2)cc1 | 131
O=C(CCCc1ccc(-c2ccccc2F)cc1)Nc1ccc(O)cc1 | 111
Cn1c2ccccc2c2c3c(c4c5ccccc5n(CCC#N)c4c21)CNC3=O | 108

target: T1, Activin receptor type-1B (Homo sapiens); details: at 10 µM

Compound | residual activity [%]
O=C1C(Cl)=C(N2C(=O)CCC2=O)C(=O)c2ccccc21 | 121
O=C(Nc1ccc(Cl)cc1)c1ccccc1NCc1ccncc1 | 72
O=C(O)/C=C/c1cc(Br)c(Br)c(Br)c1Br | 85
COc1ccc(-c2cnc3c(-c4ccsc4)cnn3c2)cc1 | 88
Oc1cccc(-c2nc(N3CCOCC3)c3oc4ncccc4c3n2)c1 | 92
O=C(NC(NC(=S)Nc1ccc(F)c([N+](=O)[O-])c1)C(Cl)(Cl)Cl)C(c1ccccc1)c1ccccc1 (stereo not drawn) | 103
CCCCc1c(-c2ccc(OC)cc2)[nH]c2nccnc12 | 39
CCCC(=O)Oc1ccc2[nH]c(C(=O)c3cc4ccccc4[nH]3)cc2c1 | 98
COc1cc2nccc(Oc3ccc(NC(=S)NC(=O)c4ccccc4C)cc3)c2cc1OC | 96
O=C1Cc2c([nH]c3ccc(Br)cc23)-c2ccccc2N1 | 72
CC(C)(C)n1nc(Cc2cccc3ccccc23)c2c(N)ncnc21 | 60
O=c1cc(N2CCOCC2)oc2c1ccc1ccccc12 | 104
CN(C)S(=O)(=O)c1ccc2c(c1)/C(=C/c1cc3c([nH]1)CCCC3)C(=O)N2 | 56
CCOC(=O)c1c(C)[nH]c(/C=C2\C(=O)Nc3ccccc32)c1C | 83
O=C1NC(=O)C(c2c[nH]c3ccccc23)=C1c1c[nH]c2ccccc12 | 75
CCN(CC)CCNC(=O)c1c(C)[nH]c(/C=C2\C(=O)Nc3ccc(Cl)cc32)c1C | 99
c1ccc(-c2cnc(Nc3ccc(OCCN4CCCC4)cc3)s2)cc1 | 115
O=C(CCCc1ccc(-c2ccccc2F)cc1)Nc1ccc(O)cc1 | 94
Cn1c2ccccc2c2c3c(c4c5ccccc5n(CCC#N)c4c21)CNC3=O | 64
